Compound activity from PubChem.
An excerpt weighted towards active compounds, which were near 10% of everything screened.
GLS inh: glutaminase GLS (human) inhibition; O94925; GLS enzymatic activity, qHTS titration; Potency, µM (top dose mostly 45.5 µM), for inactives: at the highest dose activity change, negative = inhibition, most hits filed as inhibitors; actives 0.21% (n = 410,000); AID 624170; further: on the % scale 0 is the no-effect control and ±100 the full control effect
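hKGA in 45 mM KH2PO4 (pH 8.2), 0.02% Tween-20 with compound, then 1mM L-Glutamine (stock as added) plus glutamate oxidase/HRP/Amplex red coupling mix. Fluorescence read initially and after 30 min at RT; signal change reflects glutamate formation.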
JMJD2A Tudor inh: JMJD2A Tudor domain (human) inhibition. O75164. AlphaScreen JMJD2A-Tudor / H3K4me3 peptide binding. Potency, µM (top dose mostly 114 µM), for inactives: at the top dose activity change, negative = inhibition, hits mostly inhibitors. actives 4.4% (n = 390,000). AID 504339; further: on the % scale 0 is the no-effect control and ±100 the full control effect; nearly all actives have a fitted effect of over 50% in size
G9a block: blocks human histone lysine methyltransferase G9a | actives 8.8% (n = 350,000) | G9a H3K9 monomethylation, AlphaScreen, 2 h | Potency, µM (highest dose often 102 µM), for the others: top-dose activity, negative = inhibition, most hits filed as inhibitors | Q96KQ7; further: on the % scale 0 is the no-effect control and ±100 the full control effect; nearly all actives have a fitted effect of over 75% in size
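AlphaScreen detection with an anti-monomethyl H3K9 antibody quantified product after a 2 h room-temperature reaction containing 500 nM biotinylated H3K9 peptide, 20 µM SAM and 20 nM enzyme, which had been preincubated 15 min with compound.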
HP1b chromo inh: HP1-beta chromodomain-methylated histone interaction inhibition; P83916; AlphaScreen HP1-beta / biotin-H3K9me3 peptide binding; Potency, µM (series often up to 114 µM), for inactives: at the top dose activity change, negative = inhibition, actives largely listed as inhibitors; actives 0.56% (n = 390,000); further: nearly all actives have a fitted effect of over 70% in size
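HP1-beta protein (50 nM final) preincubated 30 min at room temperature with biotinylated H3(1-18)K9me3 peptide (50 nM) in PBS pH 7.4, 0.01% Tween-20, then compound added for 30 min. AlphaScreen streptavidin donor/nickel chelate acceptor beads (10 ug/mL final), 30 min dark, luminescence read.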
BAZ2B inh: blocks human BAZ2B. Q9UIF8. AlphaScreen BAZ2B-H3K14Ac peptide displacement. Potency, µM (doses to about 114 µM), inactives show at the highest dose activity change, negative = inhibition, usual class: inhibitors. actives 4.4% (n = 360,000). AID 504333; further: on the % scale 0 is the no-effect control and ±100 the full control effect; nearly all actives have a fitted effect of over 60% in size
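In this displacement format the biotinylated H3(5-23) peptide acetylated at Lys14 serves as ligand at 50 nM, with BAZ2B at 50 nM in PBS pH 7.4 containing 0.01% Tween-20. Donor and acceptor beads are 10 ug/mL final.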
* hit, by the source's call; ? = inconclusive; nt = not tested or not shown; [ ] = dose if it differs, or a comment. The call rests on the fitted dose curve; in most records, active means well fitted curve in the direction sought with a large enough effect; inconclusive means small, poorly fitted or top-dose-only effect, or another doubt; inactive means no such curve, though single readings can be large; an effect the other way counts as inactive or inconclusive. Potency means the concentration at half of the fitted maximal effect.

SMILES	GLS inh	JMJD2A Tudor inh	G9a block	HP1b chromo inh	BAZ2B inh
C=C(C)C1CC=C(C)/C(=N\NC(=O)CNc2cccc3ccccc23)C1 (stereo unspecified)	-3%	-24%	10µM*	23%	-3%
CC1=NN(c2ccc(N)cc2)C(=O)C1	-4%	-15%[11.4 µM]	8.9µM*	7%	?
Cc1nc2cc(-c3ccccc3)nn2c(C)c1CCC(=O)NCc1cccc(Cl)c1	0%	-21%	11%[59 µM]	24%	-8%
COc1ccc(-c2cc(=O)oc3c(C)c(OCc4nn[nH]n4)ccc23)cc1	35%	6%	?	28%	-1%
CCN1CCN(c2ccc(S(=O)(=O)N3CCCCC3)cc2NC(=O)c2cc3ccccc3o2)CC1	4%	?	35µM*	-27%	-20%
COc1ccccc1NC(=S)NCCc1c[nH]c2ccccc12	?	?	-7%[0.501 µM]	8.9µM*	45µM*
OCCCc1cn(-c2ccccc2)c2ccccc12	0%	-22%	5%	7%	-2%
O=C1C=CC(=Nc2ccc3c(c2)C(=O)c2ccccc2-3)O1	-7%	-23%	nt	20%[57 µM]	nt
Cc1cc(O)c2c(c1O)C(=O)[C@]13C(=C2O)C(=O)[C@@H]2[C@@H](O)[C@H]1[C@@H]1[C@H](O)[C@H]3C(=O)C3=C(O)c4c(O)cc(C)c(O)c4C(=O)[C@]312	6.3µM*	7.9µM*	nt	?	nt
CN1C(=O)/C(=C/c2ccc(-c3ccccc3[N+](=O)[O-])o2)SC1=Nc1ccc(Cl)c(C(=O)O)c1	?	?	3.2µM*	-39%	45µM*
Cc1cc(=O)c(C(=O)N[C@@H](C(=O)N[C@@H]2C(=O)N3C(C(=O)O)=C(CSc4nnnn4C)CS[C@H]23)c2ccc(O)cc2)c[nH]1	17%	nt	-1%[12.7 µM]	nt	nt
COc1cnc(-c2ccccn2)nc1Oc1c(C)cccc1C	0%	-25%	?	32%	22µM*
COc1ccc(C(=O)N/N=C/c2ccc(OC)c(CN3CCCc4ccccc43)c2)cc1	-9%	?	?	-2%	?
O=C(c1c[nH]c(C(=O)C(Cl)(Cl)Cl)c1)c1c(F)cccc1F	?	22µM*	-41%	3%	-23%
Cc1cc(C)n(C(N)=NC(=O)c2ccccc2)n1	0%	nt	nt	nt	nt
COc1ccccc1/C=C/CN1CCOCC1	1%	3.2µM*	?	-52%	?
CCOC(=O)c1ccc(NC(=O)C2CCN(C(=O)N3CC(C)Oc4ccc(C)cc43)CC2)cc1 (stereo unspecified)	6%	-5%	-34%[59 µM]	26%	-5%
Cc1cccc(N=C2NC(=O)/C(=C/c3cccnc3)S2)c1C	-2%	-26%	?	6%	-18%
CCCC1=Nc2cc(C(=O)N3CCCC3)ccc2Sc2ccc(C)cc21	4%	18µM*	-6%	-12%	?
NC(Cc1ccc(Cl)cc1)c1csc(Nc2ccc(C(F)(F)F)cn2)n1 (stereo unspecified)	2%	nt	nt	nt	nt
O=C(CSc1ncn[nH]1)Nc1ccccc1C(=O)O	4%	-14%	22%[59 µM]	11%	-5%
O=C1C=C(Nc2ccc(F)cc2)c2ccccc2C1=O	10%	-26%	7.9µM*	-15%	?
Cc1sc(NC(=O)CCCC(=O)O)c(C#N)c1C	8%	-3%	?	18%	-29%
O=C(c1cc(-c2cccc(O)c2)on1)N1CCCC1	3%	-9%	50µM*	10%	-1%
CC(=O)Nc1cccc(-c2csc(C(C)(O)c3ccc(F)c(F)c3)n2)c1 (stereo unspecified)	-1%	nt	nt	nt	nt
COC(=O)c1ccc(-c2nc(O)c(C)s2)cc1	-15%	-29%	7.1µM*	?	?
COc1ccccc1N(CC(=O)NCCc1ccccc1)C(=O)CCC(=O)Nc1nccs1	-25%	-13%	23%[59 µM]	10%	4%
O=C(COc1ccc(Cl)cc1Cl)Nc1ccc(C(=O)OC2CCCCC2)cc1	2%	-4%	41%[59 µM]	32%	8%
